Source: the supplement of paper PMC10338343
± gives the standard deviation.

Key:
[1] = system: MILI (PIWIL2) piRISC loaded with piRNA #1 (26 nt); experiment: pre-steady-state target cleavage rate (min^-1); guide: piRNA #1 5'p-UGAGGUAGUAGGUUGUAUAGUAUCCA; higher = faster piRNA-guided slicing of the target; details: auxiliary factor: 500 nM mouse GTSF1
Summary of the method: (§1)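 Cleave-'n-Seq: 1 nM active affinity-purified piRISC with one synthetic guide and 0.1 nM transcribed, DNA-blocked target RNA library were mixed, with or without 500 nM GTSF1 partner protein, in HEPES–potassium acetate buffer at 33 °C for 0–8 or 0–960 min. Uncleaved targets were sequenced and normalised to depth and to weakly complementary targets, three trials were pooled, and k3 was capped at 0.0001 min^-1. The pre-steady-state cleavage rate was fitted […].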

[2] = system: EfPiwi piRISC loaded with piRNA #1 (26 nt); experiment: pre-steady-state target cleavage rate (min^-1); auxiliary factor: 500 nM Ephydatia muelleri Gtsf1; guide: piRNA #1 5'p-UGAGGUAGUAGGUUGUAUAGUAUCCA; MIWI and MILI are mouse PIWI proteins and EfPiwi is from a freshwater sponge; tags in brackets are library labels; higher = faster piRNA-guided slicing of the target
Summary of the method: as §1

Sequence | pre-steady-state target cleavage rate [1] | pre-steady-state target cleavage rate [2]
GGAGACGAUACUAUACAACCUACUUGCUCA | 0.155 ± 0.052 | 0.00371 ± 0.0014
GGAGUGGAUACUAUACAUCCUUCUACCUCA | 0.0293 ± 0.0033 | 0.00476 ± 0.0022
GGAGUGGAUACUAUACAACCUAUUACCUCA | 0.158 ± 0.014 | 0.0922 ± 0.034
GGAGACCUUACUAUCCAACCUACUACCUCA | 0.17 ± 0.018 | 0.0791 ± 0.034
GGAGACGAUACUAUACAACGUACUAGCUCA | 0.00418 ± 0.0035 | 0.00363 ± 0.0015
GGAGAAGAUACUAUACAACCUACUACCUCA | 0.22 ± 0.016 | 0.0965 ± 0.035
GGAGACGAUACUAUACAACCUACCACCUCA | 0.122 ± 0.018 | 0.00631 ± 0.0033
GGAGUGGAUACUAAACAACCUUCUACCUCA | 0.00905 ± 0.0025 | 0.00385 ± 0.0026
GGAGUGGAUACUAUACAACCUAUCUACCUCA | 0.113 ± 0.0078 | 0.00584 ± 0.0027
GGAGACCAUACUAUUCAAGCUACUACCUCA | 0.182 ± 0.016 | 0.00339 ± 0.0032
GGAGACGAUACUAUACAACCGACUACCUCA | 0.00402 ± 0.0035 | 0.00284 ± 0.002
GGAGACGAUACUAUUCAACCUUCUACCUCA | 0.0105 ± 0.0025 | 0.00443 ± 0.0025
GGAGACCAUAGCUAUACAACCUACUACCUCA | 0.121 ± 0.014 | 0.0108 ± 0.0051
GGAGACCAUACAAUACAACCUACUACCUCA | 0.189 ± 0.023 | 0.0108 ± 0.0032
GGAGUGGAUACUUUACAACCUUCUACCUCA | 0.0065 ± 0.0017 | 0.00301 ± 0.0026
GGAGACCUUACUAUACAACCUACUACCUGA | 0.117 ± 0.016 | 0.00415 ± 0.0019
GGAGAGGUUACUAAACAACCUACUACCUCA | 0.142 ± 0.013 | 0.00353 ± 0.0034
GGAGACGAUACUAUACACCUACUACCUCA | 0.0294 ± 0.0067 | 0.0134 ± 0.0055
GGAGUGGAUACCUAUACAACCUACUACCUCA | 0.0993 ± 0.019 | 0.0485 ± 0.018
GGAGACGAUACUAUACAUCCUACAACCUCA | 0.287 ± 0.022 | 0.00566 ± 0.0028
GGAGUGCAUACUAUACAACCUACAACCUCA | 0.0916 ± 0.01 | 0.00301 ± 0.0024
GGAGACGAUACUAUACAACCUACUACCUUCA | 0.194 ± 0.018 | 0.0163 ± 0.0063
GGAGACCAUACUAUACAACCUCCUACCUCA | 0.0492 ± 0.0088 | 0.00434 ± 0.0015
GGAGUGGAUACUAUCACAACCUACUACCUCA | 0.199 ± 0.013 | 0.0265 ± 0.011
GGAGACGAUACUAUACAACCUGACUACCUCA | 0.00401 ± 0.0024 | 0.00426 ± 0.0019

Sequence | pre-steady-state target cleavage rate [1] | pre-steady-state target cleavage rate [2]
GGAGACGAUACUUACAACCUACUACCUCA | 0.114 ± 0.01 | 0.00671 ± 0.0036
GGAGACCUUACUACUACAACCUACUACCUCA | 0.107 ± 0.011 | 0.00852 ± 0.0036
GGAGUGGAUACUAUACAACCUACACCUCA | 0.00292 ± 0.0021 | 0.00338 ± 0.0018
GGAGACCUAUGUAUACAACCUACUACCUCU [g2:g19:cont:t1U] | 0.0508 ± 0.0069 | 0.404 ± 0.18
GGAGAGGAUACUAUACAACCUACUGCCUCA | 0.126 ± 0.014 | 0.00919 ± 0.0038
GGAGACCAUUCUAUACAACCUACUACCACA | 0.159 ± 0.018 | 0.00335 ± 0.0031
GGAGACGAUACUAUACAACCUACUACUCUCA | 0.244 ± 0.019 | 0.00563 ± 0.0022
GGAGAGGAUACUAUACAACGUACUACCACA | 0.0287 ± 0.0041 | 0.00287 ± 0.0018
GGAGUCGAUACUAUACAACCUACUACCUGA | 0.0703 ± 0.011 | 0.00547 ± 0.0021
GGAGAGGAUACUAUACAACCUACUACCUUA | 0.19 ± 0.018 | 0.204 ± 0.073
GGAGACCUAUCUAUACAAGCUACUACCUGA | 0.125 ± 0.019 | 0.00244 ± 0.0023
GGAGAGGAUACUAUACAACCUACUACGCUCA | 0.0912 ± 0.013 | 0.00523 ± 0.0019
GGAGUCGAUACUAUACAACCUUCUACCUCA | 0.00775 ± 0.0022 | 0.00622 ± 0.0028
GGAGACCAAACUAUUCAACCUACUACCUCA | 0.217 ± 0.047 | 0.00445 ± 0.004
GGAGAGGAUACUUUACAACCUACUACCACA | 0.152 ± 0.015 | 0.0019 ± 0.0011
GGAGUGGAUACAAUACAACCUACUACCACA | 0.111 ± 0.0093 | 0.00323 ± 0.0018
GGAGAGGAUACUAUACUACCUACUUCCUCA | 0.0617 ± 0.016 | 0.00269 ± 0.002
GGAGACCAUACAAUACAUCCUACUACCUCA | 0.209 ± 0.025 | 0.00484 ± 0.003
GGAGACGAAACUAUACAACCUACAACCUCA | 0.133 ± 0.031 | 0.00368 ± 0.0027
GGAGAGGUUACUAUACAACGUACUACCUCA | 0.00751 ± 0.0028 | 0.00457 ± 0.0015
GGAGACCUUAACUAUACAACCUACUACCUCA | 0.138 ± 0.01 | 0.113 ± 0.039
GGAGACCAUAGUAUACAUCCUACUACCUCA | 0.19 ± 0.014 | 0.00617 ± 0.0032
GGAGAGGAUACUAUACAACCUACCACCUCA | 0.129 ± 0.018 | 0.00459 ± 0.002
GGAGACCUAUGUAUACAACCUACUACCUCCA | 0.0928 ± 0.016 | 0.00535 ± 0.004
GGAGACCUAUCAAUACAACCUACUACCUCA | 0.0355 ± 0.0083 | 0.00612 ± 0.0034
